Among the test systems are HCT-15 colon; HT29 colon; SNB-75 CNS; SNB-19 CNS; U251 CNS; PC-3 prostate; SK-MEL-5 melanoma; UACC-62 melanoma; LOX IMVI melanoma; SK-MEL-28 melanoma.
Holding throughout (assay): NCI-60 one-dose screen, 48 h (100 = growth as untreated, 0 = no growth, -100 = all killed)
Holding throughout (details): 10 µM unless noted

The structures appear in SMILES notation. The panel holds about 83,000 compounds, 20% with a hit somewhere; the sample as a whole holds those more often.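 Plates (96-well) were seeded with cells, treated with compound at one concentration, and incubated for 48 hours before percent growth was determined.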 Values without a mark were called inactive. The source made the active and inactive calls. Rule for the calls: active = growth percent below 10; inactive = the rest.

The results in this text go back to PubChem BioAssay (NCI).

For the molecule `CC1CCN(Cc2ccc(NC(=O)c3cc4ccc5cccnc5c4[nH]3)cc2)CC1`, the growth was 22.2% in the assay with HCT-15 colon; 6.27% (active) in the assay with HT29 colon; 14.5% with SNB-75 CNS; 64.6% in the assay with SNB-19 CNS; 14.7% in the assay on U251 CNS; 41.6% in the assay with PC-3 prostate. The growth in the assay on SK-MEL-5 melanoma was 2% (active); in the assay on UACC-62 melanoma, -65.4% (active); in the assay with LOX IMVI melanoma it was 8.82% (active); with SK-MEL-28 melanoma, -31.9% (active).
In the case of `COc1cc(C)cc2oc3oc(=O)c(-c4csc(-c5cc6ccccc6oc5=O)n4)cc3c(=O)c12`, the growth with HCT-15 colon was 114%; in the assay with HT29 colon it was 110%; in the assay with SNB-75 CNS, 113%; with SNB-19 CNS it was 99.3%; in the assay on U251 CNS it was 110%; in the assay with PC-3 prostate it was 104%. Moreover, the growth in the assay with SK-MEL-5 melanoma was 99.9%; with UACC-62 melanoma, 99.2%; in the assay on LOX IMVI melanoma, 94.6%; in the assay with SK-MEL-28 melanoma, 109%.
For `Cn1c(=O)c2[nH]c(Cc3ccc4c(c3)OCO4)nc2n(C)c1=O`, the growth was 93.8% with HCT-15 colon; 120% with HT29 colon; 95.3% in the assay with SNB-75 CNS; 101% in the assay with SNB-19 CNS; 110% in the assay on U251 CNS; 86.1% with PC-3 prostate. For the same molecule, the growth with SK-MEL-5 melanoma is 108%; in the assay with UACC-62 melanoma, 98%; in the assay on LOX IMVI melanoma it was 99.5%; in the assay on SK-MEL-28 melanoma, 106%.
Consider `Cc1cc(-c2nnc(/C=C/c3ccc4c(c3)OCO4)o2)n[nH]1`, for which the growth in the assay with HCT-15 colon is 44.3%; with HT29 colon, 23%; in the assay with SNB-75 CNS, 51.3%; with SNB-19 CNS, 86.8%; in the assay with U251 CNS it was 85.1%; in the assay on PC-3 prostate it was 74.3%. For the same molecule, the growth in the assay on SK-MEL-5 melanoma is 70.9%; with UACC-62 melanoma, 69.5%; in the assay with LOX IMVI melanoma, 52.5%; in the assay on SK-MEL-28 melanoma it was 71.5%.
For the molecule `Nc1c(C(=O)Nc2cccc(Cl)c2)sc2ncc(Br)cc12`, the growth in the assay with HCT-15 colon is 82.5%; in the assay on HT29 colon it was 66.4%; in the assay with SNB-75 CNS, 56%; with SNB-19 CNS, 107%; in the assay with U251 CNS, 10.8%; in the assay with PC-3 prostate, 80.1%. Moreover, the growth in the assay on SK-MEL-5 melanoma is 95.6%; in the assay on UACC-62 melanoma, 99.5%; with LOX IMVI melanoma, 39.9%; in the assay with SK-MEL-28 melanoma, 89.2%.
On to `CS(=O)(=O)Nc1cc(-c2cc3ncc(C#N)c(Nc4ccc(Oc5ccccc5)c(Cl)c4)c3s2)cnc1Cl`, for which the growth in the assay with HCT-15 colon was 37.2%; in the assay on HT29 colon, 57.6%; with SNB-75 CNS, 39.2%; in the assay with SNB-19 CNS, 62.8%; with U251 CNS, 44.6%; in the assay with PC-3 prostate, 45.5%. In addition, the growth was 52.5% in the assay with SK-MEL-5 melanoma, 22% with UACC-62 melanoma, 25.9% in the assay with LOX IMVI melanoma and 62.3% in the assay on SK-MEL-28 melanoma.
Regarding `CN(C)c1ccc(Nc2c3ccccc3nc3ccccc23)cc1`, the growth was 6.89% (active) in the assay with HCT-15 colon; 8.13% (active) in the assay with HT29 colon; 9.38% (active) in the assay with SNB-75 CNS; 28.4% with SNB-19 CNS; 23% in the assay on U251 CNS; 33% in the assay with PC-3 prostate. Besides, the growth is 9.1% (active) in the assay on SK-MEL-5 melanoma, 14.3% in the assay on UACC-62 melanoma, -7.85% (active) in the assay with LOX IMVI melanoma and 26% in the assay on SK-MEL-28 melanoma.
Turning to `O=C(C(=O)c1cccnc1)c1cccnc1`, the growth with HCT-15 colon is 120%; with HT29 colon, 108%; in the assay with SNB-75 CNS, 107%; with SNB-19 CNS it was 110%; in the assay on U251 CNS, 112%; in the assay with PC-3 prostate, 107%. The growth is 105% with SK-MEL-5 melanoma, 102% in the assay with UACC-62 melanoma, 100% in the assay on LOX IMVI melanoma and 135% in the assay with SK-MEL-28 melanoma.
On to `O=C(O)Cn1ccc2ccccc21`, for which the growth in the assay on HCT-15 colon was 111%; in the assay on HT29 colon, 106%; with SNB-75 CNS it was 91.1%; in the assay with SNB-19 CNS, 98.9%; in the assay with U251 CNS, 108%; with PC-3 prostate, 101%. Besides, the growth in the assay on SK-MEL-5 melanoma was 98.7%; in the assay on UACC-62 melanoma, 104%; in the assay with LOX IMVI melanoma it was 91.8%; in the assay on SK-MEL-28 melanoma, 134%.
Consider `CC(=O)OC1Oc2cc(C)c(C)cc2-c2oc(=O)c(-c3ccc(F)cc3)cc21` (stereo not given), for which the growth with HCT-15 colon is 46.6%; in the assay on HT29 colon, 16.1%; with SNB-75 CNS it was 77.9%; with SNB-19 CNS, 90.5%; in the assay with U251 CNS, 53.5%; in the assay on PC-3 prostate it was 60.2%. The growth in the assay on SK-MEL-5 melanoma was 55.2%; in the assay on UACC-62 melanoma, 49.8%; in the assay with LOX IMVI melanoma, 60.2%; in the assay on SK-MEL-28 melanoma, 64.2%.
Take `COc1cc(C2CC(c3ccc(Nc4ccnc5cc(Cl)ccc45)cc3)=NN2c2ccccc2)cc(OC)c1OC` (stereo not given): the growth in the assay on HCT-15 colon was 45.5%; in the assay on HT29 colon it was 44.2%; in the assay with SNB-75 CNS, 72.6%; with SNB-19 CNS it was 79.7%; with U251 CNS, 60.5%; with PC-3 prostate it was 60.8%. For the same molecule, the growth in the assay with SK-MEL-5 melanoma was 49.5%; in the assay on UACC-62 melanoma, 49.9%; in the assay on LOX IMVI melanoma, 58.7%; in the assay on SK-MEL-28 melanoma it was 79.1%.
Regarding `CC(C)CC(NC(=O)OCC1c2ccccc2-c2ccccc21)C(=O)O` (stereo not given), the growth in the assay with HCT-15 colon is 105%; in the assay with HT29 colon it was 112%; in the assay on SNB-75 CNS it was 90.3%; with SNB-19 CNS, 99.1%; in the assay with U251 CNS, 97.6%; in the assay on PC-3 prostate, 104%. Besides, the growth is 101% with SK-MEL-5 melanoma, 104% in the assay on UACC-62 melanoma, 103% in the assay with LOX IMVI melanoma and 105% in the assay with SK-MEL-28 melanoma.
Take `CC1=C(C(=O)Nc2ccc(F)cc2)C(c2ccc(C)cc2)C2=C(CC(C)(C)CC2=O)N1` (stereo not given): the growth in the assay with HCT-15 colon was 94%; with HT29 colon, 100%; in the assay with SNB-75 CNS it was 55.7%; in the assay with SNB-19 CNS it was 92.5%; in the assay on U251 CNS, 88.8%; with PC-3 prostate, 75.3%. Moreover, the growth in the assay with SK-MEL-5 melanoma is 94.1%; with UACC-62 melanoma, 86.4%; in the assay with LOX IMVI melanoma, 90%; with SK-MEL-28 melanoma, 97.1%.
Regarding `COc1ccc(C(=O)/C=C/c2cn(-c3ccccc3)nc2-c2cccc(Nc3ccnc4cc(Cl)ccc34)c2)cc1`, the growth in the assay on HCT-15 colon is 101%; in the assay on HT29 colon, 104%; in the assay on SNB-75 CNS, 99.5%; in the assay with SNB-19 CNS, 93.2%; in the assay on U251 CNS it was 94.9%; in the assay on PC-3 prostate it was 87.4%. For the same molecule, the growth in the assay with SK-MEL-5 melanoma is 88.4%; in the assay on UACC-62 melanoma, 89.9%; in the assay on LOX IMVI melanoma, 104%; in the assay on SK-MEL-28 melanoma, 95.3%.
